Laboratory results as given in PubChem BioAssay (NCI).
Compounds without any hit were thinned out: in the full panel of roughly 83,000, 20% have a hit.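 96-well plates, one dose, 48 hours. Percent growth reported; active if below 10.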 Values without a mark were called inactive. Activity calls are given as the source filed them.

Key:
Test in all cases: NCI-60 one-dose screen, 48 h (100 = growth as untreated, 0 = no growth, -100 = all killed)
Conditions in all cases: 10 µM unless noted
NCI-H23 lung = system: NCI-H23 lung
NCI-H226 lung = system: NCI-H226 lung
NCI-H322M lung = system: NCI-H322M lung
HOP-62 NSCLC = system: HOP-62 NSCLC
NCI-H460 lung = system: NCI-H460 lung
HOP-92 NSCLC = system: HOP-92 NSCLC
NCI-H522 lung = system: NCI-H522 lung
A549/ATCC NSCLC = system: A549/ATCC NSCLC
786-0 renal = system: 786-0 renal
COLO 205 colon = system: COLO 205 colon

SMILES	growth (NCI-H23 lung)	growth (NCI-H226 lung)	growth (NCI-H322M lung)	growth (HOP-62 NSCLC)	growth (NCI-H460 lung)	growth (HOP-92 NSCLC)	growth (NCI-H522 lung)	growth (A549/ATCC NSCLC)	growth (786-0 renal)	growth (COLO 205 colon)
CCCC[n+]1ccc(SCC(=O)n2ccc3ccccc32)c2ccccc21	74.5%	71.1%	96.4%	103%	97.8%	138%	83.2%	87.5%	106%	99.8%
C/C(CC1(O)C(=O)Nc2ccccc21)=N\O (stereo not given)	101%	98%	102%	95.2%	101%	93.9%	91.3%	102%	101%	103%
O=c1c2ccccc2cc2n1CCN=C2c1ccccc1	93.8%	96%	99.7%	116%	101%	81%	98%	102%	96.8%	103%
CC(Nc1c(C#N)cnc2ccc(-c3cncc(O)c3)cc12)c1ccccc1 (stereo not given)	1.12% (active)	2.59% (active)	-36.8% (active)	5.27% (active)	0.377% (active)	-3.64% (active)	-43.4% (active)	15.9%	-1.52% (active)	57.6%
Cc1ccc(-c2csc(N/N=C/c3cccs3)n2)cc1	79.4%	70.1%	97%	95.3%	99.4%	87.3%	73.3%	84.2%	97.5%	115%
COc1cc(/C=N\NC(=O)c2ccc3nc(-c4ccc(Br)cc4)[nH]c3c2)cc(OC)c1OC	40.2%	48.7%	76.8%	72.6%	42.3%	34.4%	45.4%	72.5%	38.4%	32.5%
CC(O)c1cccc(/C(N)=N/C(N)=N/c2nc3ccccc3s2)c1 (stereo not given)	91.6%	85.9%	97.4%	98.6%	85.4%	97.6%	96.9%	82%	101%	109%
CCN(CC)c1ccc(/C=N/NC(=O)c2ccc(NS(C)(=O)=O)cc2)c(O)c1	23.3%	39.3%	25.2%	13.2%	3.18% (active)	38.9%	12.5%	12.3%	1.77% (active)	5.67% (active)
CN(C)CCNc1ccc2ncc(C#Cc3cncc(C(=O)Nc4ccc(CN5CCN(C)CC5)c(C(F)(F)F)c4)c3)n2n1	-62.4% (active)	33.4%	6.14% (active)	-37.2% (active)	9.62% (active)	-4.93% (active)	-61.8% (active)	29.1%	4.34% (active)	-32.3% (active)
CC(=C(c1ccc(OCCN2CCCC2)cc1)c1ccc(OCCN2CCCC2)cc1)c1ccc(Cl)cc1	60.7%	80%	15.6%	-68.7% (active)	-52.2% (active)	-1.74% (active)	-48.5% (active)	-61.8% (active)	-85.9% (active)	-74.4% (active)
C=C(C)[C@@H]1CC[C@]2(COP(=O)(OCC)OCC)CC[C@]3(C)[C@H](CC[C@@H]4[C@@]5(C)CC[C@H](OP(=O)(OCC)OCC)C(C)(C)[C@@H]5CC[C@]43C)[C@@H]12	13.5%	28.3%	59.6%	63.5%	22.3%	42.2%	35.5%	28.4%	72.8%	44.2%
CC(C)=CCC[C@](C)(O)[C@H]1CC[C@]2(C)[C@@H]1CC[C@@H]1[C@@]3(C)CC[C@H](N)C(C)(C)[C@@H]3CC[C@]12C	76.5%	93.1%	111%	97.9%	27.4%	76.3%	96.8%	67.3%	61.9%	-31.4% (active)
O=c1c2cc(-c3ccc(F)cc3F)ccc2n(Nc2ccccc2)c(=O)n1-c1cccc(C(F)(F)F)c1	2.36% (active)	14.7%	7.15% (active)	10.9%	9.35% (active)	-33.3% (active)	-5.32% (active)	10.5%	48.2%	74.1%
CN1CCN(c2ccc(Nc3nc(NCCCNS(=O)(=O)c4ccc(F)cc4)c4sccc4n3)cc2)CC1	87%	99.4%	87.6%	91.5%	72%	37.8%	71%	77.9%	3.97% (active)	50.5%
O=C(Nc1ccc(Cl)c(C(F)(F)F)c1)Nc1ccc2c(ccn2C(=O)c2cccc(F)c2)c1	10.3%	36.5%	73.1%	54.5%	13.2%	5.69% (active)	5.03% (active)	30.6%	42.4%	25.3%
Clc1cccc(/C=N/Nc2nc(N/N=C/c3cccc(Cl)c3)nc(N3CCOCC3)n2)c1	70.6%	60.4%	53.8%	110%	78.2%	65.4%	13.9%	46.6%	30.6%	36.9%
COc1ccc(/C=N/N=C(/c2ccccc2)c2ccc3nc(-c4ccc(Cl)cc4)[nH]c3c2)cc1	91.1%	77%	84.3%	99.3%	90%	106%	72.9%	75.1%	76.9%	72%
O=C(CSc1nc2ccccc2c(=O)n1-c1ccc(Cl)cc1)N/N=C/c1ccc(Oc2ccc(Cl)cc2)cc1	3.12% (active)	75.6%	89.8%	32.6%	-34.5% (active)	2.59% (active)	20.7%	16.5%	-4.71% (active)	14.6%
CCCCN1C(=O)/C(=c2\sc3n(c2=O)C2C(NN=3)N(CC)C(=O)N2CC)c2cc(C)ccc21 (stereo not given)	95.5%	87.3%	88.1%	108%	102%	86.5%	88.3%	91.4%	94.4%	94%
CC(C)(C)OC(=O)Nc1ccc(-c2cccc(Oc3ccc4nnc(Cl)n4n3)c2)cc1	69.7%	66.4%	101%	104%	82.4%	42.3%	64.9%	85.6%	81.9%	88.5%
CN(C)S(=O)(=O)c1ccc(-c2nc(C(Cl)Cl)nc3cc(-c4ccccc4)nn23)cc1	85%	96%	99%	70.7%	89%	79%	89.6%	82.6%	90.6%	69.5%
CCCCSC1=C(Cl)CN(c2ccc(Cl)cc2)C1=O	102%	96.1%	107%	106%	93.4%	96.6%	-4.15% (active)	102%	99.2%	125%
CC(=O)N(O)CCCCCNC(=O)CCC(=O)N(O)CCCCCNC(=O)CCC(=O)N(O)CCCCCN(CCCCCCCCCC[P+](c1ccccc1)(c1ccccc1)c1ccccc1)CCCCCCCCCC[P+](c1ccccc1)(c1ccccc1)c1ccccc1	-16.5% (active)	-6.05% (active)	-28.9% (active)	7.35% (active)	-12.4% (active)	-18.4% (active)	-18.8% (active)	9% (active)	21.5%	-43.4% (active)
COc1ccc2c(c1)C=CC1(O2)Oc2ccc(OC)cc2C=C1C (stereo not given)	39.7%	57.4%	49.5%	51%	7.29% (active)	-6.57% (active)	10.7%	18.5%	26.5%	2.43% (active)
CC1=C(C)C(=O)C(Nc2cccc(C(F)(F)F)c2)=C(Br)C1=O	88.8%	83.2%	100%	81.1%	96.4%	25%	29.2%	94.4%	97%	115%
CN1CCN(Cc2ccc(NC(=O)c3cncc(C#Cc4cnc5ccc(OCC(F)F)nn45)c3)cc2C(F)(F)F)CC1	-51.2% (active)	-62.6% (active)	-35.4% (active)	-76.6% (active)	-85% (active)	-30.7% (active)	-75.9% (active)	-61.6% (active)	-90.3% (active)	-87.7% (active)
